The target in the test is Estrogen receptor (Homo sapiens) (UniProt P03372). The test is described as follows: displacement of fluorescent estrogen from ERalpha – cell-based, Cos7 ERalpha-GFP, flow cytometry, primary screen (AID 1211).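 Note: 0% = DMSO vehicle wells and 100% = no E2-Alexa633 signal left.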 Particulars: fluorescent ligand competition, stronger effect = higher value. (In general: A flow cytometer gives signals particle by particle.)

Molecules are shown by their SMILES. The source made the active and inactive calls. The rule behind the calls is not given here.

Our source for the inhibition of ligand binding values is PubChem BioAssay AID1211 (NMMLSC, 2008).

Estrogen receptor (Homo sapiens), sequence (P03372 whole entry, looked up): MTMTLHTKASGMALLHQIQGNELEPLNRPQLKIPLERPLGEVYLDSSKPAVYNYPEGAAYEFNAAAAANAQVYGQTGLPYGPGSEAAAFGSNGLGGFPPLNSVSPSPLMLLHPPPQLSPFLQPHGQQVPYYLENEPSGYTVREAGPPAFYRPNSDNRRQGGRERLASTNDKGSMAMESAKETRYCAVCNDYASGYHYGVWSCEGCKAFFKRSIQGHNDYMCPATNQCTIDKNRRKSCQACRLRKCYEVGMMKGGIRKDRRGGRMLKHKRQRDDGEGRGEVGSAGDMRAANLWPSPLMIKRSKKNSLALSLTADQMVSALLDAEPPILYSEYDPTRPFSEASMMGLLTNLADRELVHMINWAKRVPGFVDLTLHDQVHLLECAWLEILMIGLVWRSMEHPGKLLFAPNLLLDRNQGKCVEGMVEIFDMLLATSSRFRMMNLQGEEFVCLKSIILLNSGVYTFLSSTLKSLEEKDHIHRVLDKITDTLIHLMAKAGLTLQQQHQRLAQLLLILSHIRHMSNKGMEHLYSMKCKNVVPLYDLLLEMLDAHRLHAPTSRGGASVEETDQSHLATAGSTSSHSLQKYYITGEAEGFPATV

For the compound `CC1(C)CC(=O)C2=C(C1)OC(c1ccc(O)cc1)C(C#N)=C2N` (stereo unspecified), the inhibition of ligand binding was 34% (inactive) (at 10 µM) and 5% (binding inhibition, at 0.1 µM).
On to `O=C(Nc1sc2c(c1C(=O)O)CCC2)c1ccccc1`, for which the inhibition of ligand binding runs as follows: (at 10 µM) 15% (inactive); (binding inhibition, at 0.1 µM) 61%.
With `Oc1ccc(-c2csc(-c3c[nH]c4ccccc34)n2)c(O)c1`, the inhibition of ligand binding was 57% (inactive) (at 10 µM) and 45% (binding inhibition, at 0.1 µM).
Taken in the same sequence, the figures for `CSc1nc2c(c(=O)[nH]1)C(c1cccs1)C1=C(CCCC1=O)N2` (stereo unspecified) were 28% (inactive) and 30%.
Taken in the same sequence, the figures for `Cc1csc2nc(CCNS(=O)(=O)c3ccc4c(c3)OCCO4)cn12` were 38% (active) and 77%.
The matching figures for `CCn1c(SCC(=O)N2CCOCC2)nc2oc3c(Cl)cc(Cl)cc3c(=O)c2c1=O`: 22% (inactive) and 5%.
Turning to `CC(C)CC(=O)Nc1ccc(C(=O)COc2ccc(-c3nnco3)cc2)cc1`, the inhibition of ligand binding was 28% (inactive) (at 10 µM) and 23% (binding inhibition, at 0.1 µM).
Taken in the same sequence, the figures for `C=C(C)CNC(=S)NNC(=O)CCn1c2cc(Cl)ccc2c2ccc(Cl)cc21` were 60% (inactive) and 15%.
Taken in the same sequence, the figures for `CCCC1Nc2ccc(C(=O)O)cc2C2C=CCC12` (stereo unspecified) were 22% (inactive) and 64%.
Taken in the same sequence, the figures for `O=C(Nc1ccccc1N1CCOCC1)c1cc(-c2ccco2)nc2ccccc12` were 15% (inactive) and 22%.
Regarding `COc1cc2c(cc1OC)C(Cc1ccc(O)cc1)N(C)CC2` (stereo unspecified), the inhibition of ligand binding runs as follows: (at 10 µM) 0% (inactive); (binding inhibition, at 0.1 µM) 16%.
Taken in the same sequence, the figures for `CCCCOC(=O)c1c(C)oc2ccc(NS(=O)(=O)c3ccc4c5c(cccc35)C(=O)N4)cc12` were 66% (active) and 51%.
Taken in the same sequence, the figures for `C[C@]12CC[C@@H]3c4ccc(O[C@@H]5O[C@H](C(=O)O)[C@@H](O)[C@H](O)[C@H]5O)cc4CC[C@H]3[C@@H]1C[C@@H](O)[C@@H]2O` were 72% (active) and 40%.
